From PubChem BioAssay (NCATS) come the findings set out here.

Test [1] in a line: qHTS to identify inhibitors of the type 1 interferon - major histocompatibility complex class I in skeletal muscle: primary screen against the NCATS LOPAC collection (AID 1347405).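 Note: lytic HiBiT luminescence reporting HLA-B protein level.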 Summed up: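 CRISPR-engineered immortalized human myoblasts (C25cl48) with HiBiT fused to endogenous HLA-B*08:01, stimulated with 4 ng/ml IFN-beta. LOPAC compounds tested as a 7-point 1:4.3 titration (top 46 uM final), 24 h at 37 C; lytic HiBiT luminescence read.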

Test [2] in a line: qHTS for inhibitors of adenylyl cyclases using a fission yeast platform: a pilot screen against the NCATS LOPAC library (AID 1347410). In a few lines: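 Read-out: fbp1-GFP fluorescence by laser scanning cytometry (488 nm laser), a gain of signal when AC/cAMP-PKA signalling is inhibited. Strain CHP2027 expressing AC9, GNAS and PDE4D2; compounds at up to 57 µM; 18 h, 30C.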
In general terms: In qHTS, concentration-response curves come from the screen itself.

Test [3] can be described thus: Validation qHTS assay for inhibitors of Activation Induced Cytidine Deaminase (AID): UDG Counterscreen signal (AID 1347427). In a few lines: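 Counterscreen read of UDG activity (2 U/mL, 4/3x) in the FRET deamination format with AID (1 uM, 4/3x), DJC20/DJC23 substrates (250 nM, 4x), 4 h at room temperature. NaOH stop, fluorescence at 560 ex/665 em.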
Test [4] deals with Single-stranded DNA cytosine deaminase (Homo sapiens) (UniProt Q9GZX7). The experiment in a line: Validation qHTS assay for inhibitors of Activation Induced Cytidine Deaminase (AID): AID signal (AID 1347429). Summed up:
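FRET deamination assay: 1 uM AID (4/3x stock) with UDG, compound up to 114 uM, then 250 nM DJC20/DJC23 substrate (4x stock) for 4 hr at room temperature. NaOH added, 30 min; fluorescence read 540/590 nm.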

The nature of test [5]: Primary qHTS for inhibitors of La Crosse Virus (LACV) - induced cell death in SH-SY5Y cells (AID 1508616). Note: potency is the fitted concentration of half-maximal effect. Summed up:
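SH-SY5Y cells (6000/well) plated 24 h, then given compounds by pin transfer and LACV at 0.01 MOI for 6 days at 37C. Viability measured by ATPLite luminescence, normalized to infected DMSO and uninfected DMSO.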

Each structure is given as a SMILES string. Inconclusive results are not listed. The source made the active and inactive calls. Calls come from the whole dose curve; as a rule, active = well fitted curve in the direction sought with a large enough effect; inconclusive = small, poorly fitted or top-dose-only effect, or another doubt; inactive = no such curve, though single readings can be large; an effect the other way counts as inactive or inconclusive.

Sequence of Single-stranded DNA cytosine deaminase (Homo sapiens) (Q9GZX7 whole entry, looked up): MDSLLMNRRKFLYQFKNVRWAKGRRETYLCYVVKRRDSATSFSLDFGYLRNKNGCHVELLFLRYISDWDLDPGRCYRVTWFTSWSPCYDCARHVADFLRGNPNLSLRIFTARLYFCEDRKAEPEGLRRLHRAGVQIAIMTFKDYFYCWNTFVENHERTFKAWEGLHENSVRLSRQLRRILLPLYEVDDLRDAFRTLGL

For the compound `O=c1[nH]c2cc(C(F)(F)F)ccc2n1-c1cc(C(F)(F)F)ccc1O`, the Potency result in test [1], in test [3], in test [4] and in test [5] was “inactive” each time. In addition, the outcome in test [2] was inactive.

For `CSc1nc(N)c2ncn([C@@H]3O[C@H](COP(=O)(O)OP(=O)(O)OP(=O)(O)O)[C@@H](O)[C@H]3O)c2n1`, the Potency entry in test [1], in test [3], in test [4] and in test [5] was “inactive” throughout. In test [2], the result was inactive.

As to `CN1[C@@H](CC(=O)c2ccccc2)CCC[C@H]1C[C@H](O)c1ccccc1`, the Potency entry in test [1], in test [3], in test [4] and in test [5] was “inactive” each time. The result in test [2] was inactive.

On to `Clc1ccc(N2CCN(Cc3cc4ccccn4n3)CC2)cc1`, for which the Potency result in test [1], in test [4] and in test [5] was “inactive” in each case. The call in test [2] was inactive.

`NCCSSCCN`: the Potency result in test [1], in test [4] and in test [5] was “inactive” in each case. Further, the result in test [2] was inactive.

Consider `O=C(/C=C/c1ccc(O)c(O)c1)OCCc1ccccc1`, for which the Potency result in test [1] and in test [3] was “inactive” throughout. Further, the call in test [2] was inactive. Also, the Potency in test [5] is 631 nM (active).

Turning to `CCN(CC)c1ncnc2c1ncn2[C@@H]1O[C@H](COP(=O)(O)OP(=O)(O)C(Br)(Br)P(=O)(O)O)[C@@H](O)[C@H]1O`, the Potency entry in test [1], in test [3] and in test [5] was “inactive” throughout.

Take `Fc1cccc(/C=N/N=C/c2cccc(F)c2)c1`: the Potency result in test [1], in test [4] and in test [5] was “inactive” each time.

In the case of `CC(C)(C=O)Cc1cc(C(C)(C)C)c(O)c(C(C)(C)C)c1`, the Potency result in test [1], in test [3], in test [4] and in test [5] was “inactive” throughout.

For the compound `CCCCCCCCc1ccc(-c2ccc(C(=O)O)cc2)cc1`, the Potency result in test [1], in test [3], in test [4] and in test [5] was “inactive” in each case.

Turning to `Oc1ccc(C2CNCc3sccc32)cc1O` (stereo not drawn), the Potency result in test [1], in test [3], in test [4] and in test [5] was “inactive” each time.

On to `c1ccc(-c2ccccn2)nc1`, for which the Potency result in test [1], in test [4] and in test [5] was “inactive” throughout. Besides, the compound was called inactive in test [2].

For `O=C(O)c1cc([N+](=O)[O-])ccc1NCCCc1ccccc1`, the Potency result in test [1], in test [4] and in test [5] was “inactive” throughout. The compound was called inactive in test [2].
